What was measured:
[1] = molecular target: Protein kinase C gamma type (Homo sapiens) (UniProt P05129); settings: at 1 µM;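 further: each value is an averaged percent inhibition of the enzyme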
[2] = molecular target: T1, Protein kinase C iota type (Homo sapiens) (UniProt P41743); settings: at 0.1 µM
T1 sequence (whole entry): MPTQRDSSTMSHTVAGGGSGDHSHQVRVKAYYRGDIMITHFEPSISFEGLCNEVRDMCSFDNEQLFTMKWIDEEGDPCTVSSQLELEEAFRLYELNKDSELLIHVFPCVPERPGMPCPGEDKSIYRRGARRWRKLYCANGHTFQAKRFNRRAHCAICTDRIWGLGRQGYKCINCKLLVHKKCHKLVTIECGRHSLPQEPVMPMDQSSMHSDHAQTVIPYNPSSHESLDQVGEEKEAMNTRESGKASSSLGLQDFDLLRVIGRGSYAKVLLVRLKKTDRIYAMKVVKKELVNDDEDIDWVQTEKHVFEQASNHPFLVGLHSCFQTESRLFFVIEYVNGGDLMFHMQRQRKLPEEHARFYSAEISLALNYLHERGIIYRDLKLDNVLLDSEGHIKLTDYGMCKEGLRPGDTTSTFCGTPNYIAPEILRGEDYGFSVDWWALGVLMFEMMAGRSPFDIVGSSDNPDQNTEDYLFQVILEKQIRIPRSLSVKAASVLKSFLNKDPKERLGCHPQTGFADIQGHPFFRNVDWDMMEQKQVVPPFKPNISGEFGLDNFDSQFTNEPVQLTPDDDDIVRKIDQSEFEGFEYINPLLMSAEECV

[3] = molecular target: T1, Protein kinase C iota type (Homo sapiens); settings: at 1 µM
[4] = molecular target: Protein kinase C theta type (Homo sapiens) (UniProt Q04759); settings: at 0.1 µM
[5] = molecular target: Protein kinase C theta type (Homo sapiens) (UniProt Q04759); settings: at 1 µM
[6] = molecular target: Protein kinase C beta type (Homo sapiens) (UniProt P05771); settings: at 0.1 µM
[7] = molecular target: Protein kinase C beta type (Homo sapiens) (UniProt P05771); settings: at 1 µM
[8] = molecular target: T2, Serine/threonine-protein kinase D1 (Homo sapiens) (UniProt Q15139); settings: at 0.1 µM
T2 sequence (whole entry): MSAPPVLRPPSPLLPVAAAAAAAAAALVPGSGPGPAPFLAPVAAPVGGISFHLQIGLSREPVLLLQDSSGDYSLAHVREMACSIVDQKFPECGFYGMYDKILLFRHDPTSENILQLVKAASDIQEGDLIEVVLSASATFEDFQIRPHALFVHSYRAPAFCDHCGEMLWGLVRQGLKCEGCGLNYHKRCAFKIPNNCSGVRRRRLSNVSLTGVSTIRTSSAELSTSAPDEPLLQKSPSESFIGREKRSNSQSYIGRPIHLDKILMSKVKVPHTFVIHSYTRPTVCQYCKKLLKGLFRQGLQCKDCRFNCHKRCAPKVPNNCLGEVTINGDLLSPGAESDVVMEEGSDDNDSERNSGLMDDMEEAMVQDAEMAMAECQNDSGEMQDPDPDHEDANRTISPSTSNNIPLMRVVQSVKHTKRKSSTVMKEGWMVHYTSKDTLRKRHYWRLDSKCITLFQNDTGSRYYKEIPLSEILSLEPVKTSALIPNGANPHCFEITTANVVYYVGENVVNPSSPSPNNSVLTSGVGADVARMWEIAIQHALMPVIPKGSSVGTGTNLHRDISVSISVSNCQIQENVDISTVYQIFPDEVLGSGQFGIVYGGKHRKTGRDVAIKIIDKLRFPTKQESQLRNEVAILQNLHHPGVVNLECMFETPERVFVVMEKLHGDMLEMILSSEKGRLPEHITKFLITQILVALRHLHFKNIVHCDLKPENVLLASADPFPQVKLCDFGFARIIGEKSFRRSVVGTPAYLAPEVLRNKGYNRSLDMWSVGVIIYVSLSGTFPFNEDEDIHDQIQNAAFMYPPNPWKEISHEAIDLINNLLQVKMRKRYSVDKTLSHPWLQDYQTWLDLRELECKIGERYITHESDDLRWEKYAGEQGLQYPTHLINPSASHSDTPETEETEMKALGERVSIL

[9] = molecular target: T2, Serine/threonine-protein kinase D1 (Homo sapiens); settings: at 1 µM
[10] = molecular target: T3, Serine/threonine-protein kinase D2 (Homo sapiens) (UniProt Q9BZL6); settings: at 0.1 µM
T3 sequence (whole entry): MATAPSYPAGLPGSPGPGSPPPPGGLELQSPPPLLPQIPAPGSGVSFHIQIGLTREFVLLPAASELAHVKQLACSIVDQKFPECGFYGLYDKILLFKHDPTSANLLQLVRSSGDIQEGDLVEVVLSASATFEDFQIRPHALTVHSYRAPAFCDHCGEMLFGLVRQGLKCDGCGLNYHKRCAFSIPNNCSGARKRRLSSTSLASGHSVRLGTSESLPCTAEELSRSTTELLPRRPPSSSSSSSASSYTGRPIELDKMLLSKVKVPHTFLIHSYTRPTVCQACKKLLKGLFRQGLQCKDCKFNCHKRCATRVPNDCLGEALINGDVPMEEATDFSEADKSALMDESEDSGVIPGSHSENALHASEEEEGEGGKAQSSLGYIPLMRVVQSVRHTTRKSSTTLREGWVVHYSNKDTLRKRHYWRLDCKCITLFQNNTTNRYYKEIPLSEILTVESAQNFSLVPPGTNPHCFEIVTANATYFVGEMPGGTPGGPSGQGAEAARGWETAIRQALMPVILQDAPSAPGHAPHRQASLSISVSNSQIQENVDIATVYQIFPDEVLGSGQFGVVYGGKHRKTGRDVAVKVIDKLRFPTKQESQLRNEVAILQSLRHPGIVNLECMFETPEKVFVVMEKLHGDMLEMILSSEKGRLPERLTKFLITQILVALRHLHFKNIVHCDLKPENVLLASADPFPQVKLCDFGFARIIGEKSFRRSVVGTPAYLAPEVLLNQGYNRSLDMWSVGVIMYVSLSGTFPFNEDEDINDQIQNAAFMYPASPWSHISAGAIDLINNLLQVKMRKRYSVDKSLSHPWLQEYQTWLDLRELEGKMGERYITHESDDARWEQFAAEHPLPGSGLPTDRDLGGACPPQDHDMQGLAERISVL

[11] = molecular target: T3, Serine/threonine-protein kinase D2 (Homo sapiens); settings: at 1 µM
[12] = molecular target: T4, Serine/threonine-protein kinase D3 (Homo sapiens) (UniProt O94806); settings: at 0.1 µM
T4 sequence (whole entry): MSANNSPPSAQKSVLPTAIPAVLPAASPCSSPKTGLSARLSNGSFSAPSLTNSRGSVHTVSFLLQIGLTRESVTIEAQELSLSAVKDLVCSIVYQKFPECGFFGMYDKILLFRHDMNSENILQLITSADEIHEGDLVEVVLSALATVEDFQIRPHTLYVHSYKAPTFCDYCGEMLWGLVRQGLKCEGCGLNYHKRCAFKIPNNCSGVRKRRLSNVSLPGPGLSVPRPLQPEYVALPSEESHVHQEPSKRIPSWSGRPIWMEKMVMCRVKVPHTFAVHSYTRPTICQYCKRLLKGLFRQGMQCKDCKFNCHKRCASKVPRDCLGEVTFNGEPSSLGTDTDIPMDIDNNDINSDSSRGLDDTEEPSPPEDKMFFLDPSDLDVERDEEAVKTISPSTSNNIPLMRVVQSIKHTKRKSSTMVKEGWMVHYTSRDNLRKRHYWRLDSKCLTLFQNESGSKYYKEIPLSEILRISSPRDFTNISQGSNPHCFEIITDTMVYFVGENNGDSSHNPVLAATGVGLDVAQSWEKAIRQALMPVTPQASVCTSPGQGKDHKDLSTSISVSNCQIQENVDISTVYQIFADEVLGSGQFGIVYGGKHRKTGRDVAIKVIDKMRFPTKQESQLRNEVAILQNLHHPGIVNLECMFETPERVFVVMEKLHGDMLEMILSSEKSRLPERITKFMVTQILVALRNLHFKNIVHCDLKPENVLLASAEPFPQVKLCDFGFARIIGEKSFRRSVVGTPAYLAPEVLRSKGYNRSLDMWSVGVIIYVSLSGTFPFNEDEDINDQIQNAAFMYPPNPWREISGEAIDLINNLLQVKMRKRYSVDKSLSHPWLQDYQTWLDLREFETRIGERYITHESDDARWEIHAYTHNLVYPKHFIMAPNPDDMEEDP

[13] = molecular target: T4, Serine/threonine-protein kinase D3 (Homo sapiens); settings: at 1 µM
[14] = molecular target: T5, cGMP-dependent protein kinase 1 (Homo sapiens) (UniProt Q13976); settings: at 0.1 µM
T5 sequence (whole entry): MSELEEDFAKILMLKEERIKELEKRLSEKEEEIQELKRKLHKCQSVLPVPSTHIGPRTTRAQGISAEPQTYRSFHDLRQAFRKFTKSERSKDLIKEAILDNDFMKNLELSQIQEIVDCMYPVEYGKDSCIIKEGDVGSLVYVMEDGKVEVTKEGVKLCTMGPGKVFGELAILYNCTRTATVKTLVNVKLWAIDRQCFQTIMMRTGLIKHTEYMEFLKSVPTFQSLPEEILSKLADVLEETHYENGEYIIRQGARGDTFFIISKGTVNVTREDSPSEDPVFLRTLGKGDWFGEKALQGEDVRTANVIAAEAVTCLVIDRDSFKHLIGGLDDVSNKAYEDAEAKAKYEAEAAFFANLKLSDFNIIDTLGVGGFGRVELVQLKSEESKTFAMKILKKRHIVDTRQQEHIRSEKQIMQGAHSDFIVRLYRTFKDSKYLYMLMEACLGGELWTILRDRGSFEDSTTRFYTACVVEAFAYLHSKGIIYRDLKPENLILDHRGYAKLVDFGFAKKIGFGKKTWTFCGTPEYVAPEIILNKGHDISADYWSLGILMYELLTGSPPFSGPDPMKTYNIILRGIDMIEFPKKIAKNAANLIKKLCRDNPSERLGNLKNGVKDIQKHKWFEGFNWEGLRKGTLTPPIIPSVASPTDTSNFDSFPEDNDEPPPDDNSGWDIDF

[15] = molecular target: T5, cGMP-dependent protein kinase 1 (Homo sapiens); settings: at 1 µM
[16] = molecular target: T6, cGMP-dependent protein kinase 2 (Homo sapiens) (UniProt Q13237); settings: at 0.1 µM
T6 sequence (whole entry): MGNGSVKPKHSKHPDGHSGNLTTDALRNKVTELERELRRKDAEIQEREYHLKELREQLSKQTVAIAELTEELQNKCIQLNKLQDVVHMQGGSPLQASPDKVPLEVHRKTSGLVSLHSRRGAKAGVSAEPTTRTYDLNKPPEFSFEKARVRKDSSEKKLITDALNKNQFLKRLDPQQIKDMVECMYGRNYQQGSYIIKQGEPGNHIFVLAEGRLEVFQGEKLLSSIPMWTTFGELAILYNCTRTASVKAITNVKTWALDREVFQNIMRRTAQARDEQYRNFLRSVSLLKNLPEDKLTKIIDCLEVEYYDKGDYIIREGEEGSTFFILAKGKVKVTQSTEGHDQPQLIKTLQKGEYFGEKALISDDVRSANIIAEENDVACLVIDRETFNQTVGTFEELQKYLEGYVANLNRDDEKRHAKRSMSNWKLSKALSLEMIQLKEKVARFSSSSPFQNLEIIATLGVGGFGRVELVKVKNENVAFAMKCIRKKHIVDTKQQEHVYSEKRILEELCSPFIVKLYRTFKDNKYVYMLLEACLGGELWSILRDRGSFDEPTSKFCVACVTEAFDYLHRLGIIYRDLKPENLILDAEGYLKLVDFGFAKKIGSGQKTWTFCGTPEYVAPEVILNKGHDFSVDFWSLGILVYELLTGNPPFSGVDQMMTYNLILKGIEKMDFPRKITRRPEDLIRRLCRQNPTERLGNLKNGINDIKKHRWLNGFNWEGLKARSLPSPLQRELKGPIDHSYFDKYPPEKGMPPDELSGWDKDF

[17] = molecular target: T6, cGMP-dependent protein kinase 2 (Homo sapiens); settings: at 1 µM
[18] = molecular target: T7, cAMP-dependent protein kinase catalytic subunit PRKX (Homo sapiens) (UniProt P51817); settings: at 0.1 µM
T7 sequence (whole entry): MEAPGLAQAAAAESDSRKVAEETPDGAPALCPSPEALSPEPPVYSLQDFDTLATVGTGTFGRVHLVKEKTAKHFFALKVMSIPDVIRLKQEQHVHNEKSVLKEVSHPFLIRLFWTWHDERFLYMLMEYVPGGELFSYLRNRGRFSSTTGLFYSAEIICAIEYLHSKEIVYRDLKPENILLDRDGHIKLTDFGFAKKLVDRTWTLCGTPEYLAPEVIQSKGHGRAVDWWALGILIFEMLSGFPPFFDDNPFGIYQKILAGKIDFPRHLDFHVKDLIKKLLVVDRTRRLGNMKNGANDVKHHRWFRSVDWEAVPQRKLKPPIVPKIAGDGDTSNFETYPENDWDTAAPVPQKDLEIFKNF

[19] = molecular target: T7, cAMP-dependent protein kinase catalytic subunit PRKX (Homo sapiens); settings: at 1 µM
[20] = molecular target: Rho-associated protein kinase 1 (Homo sapiens) (UniProt Q13464); settings: at 0.1 µM;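 further: values are mean percent inhibition of ROCK1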
Rho-associated protein kinase 1 (Homo sapiens), sequence (Q13464 2-1354 limits assumed): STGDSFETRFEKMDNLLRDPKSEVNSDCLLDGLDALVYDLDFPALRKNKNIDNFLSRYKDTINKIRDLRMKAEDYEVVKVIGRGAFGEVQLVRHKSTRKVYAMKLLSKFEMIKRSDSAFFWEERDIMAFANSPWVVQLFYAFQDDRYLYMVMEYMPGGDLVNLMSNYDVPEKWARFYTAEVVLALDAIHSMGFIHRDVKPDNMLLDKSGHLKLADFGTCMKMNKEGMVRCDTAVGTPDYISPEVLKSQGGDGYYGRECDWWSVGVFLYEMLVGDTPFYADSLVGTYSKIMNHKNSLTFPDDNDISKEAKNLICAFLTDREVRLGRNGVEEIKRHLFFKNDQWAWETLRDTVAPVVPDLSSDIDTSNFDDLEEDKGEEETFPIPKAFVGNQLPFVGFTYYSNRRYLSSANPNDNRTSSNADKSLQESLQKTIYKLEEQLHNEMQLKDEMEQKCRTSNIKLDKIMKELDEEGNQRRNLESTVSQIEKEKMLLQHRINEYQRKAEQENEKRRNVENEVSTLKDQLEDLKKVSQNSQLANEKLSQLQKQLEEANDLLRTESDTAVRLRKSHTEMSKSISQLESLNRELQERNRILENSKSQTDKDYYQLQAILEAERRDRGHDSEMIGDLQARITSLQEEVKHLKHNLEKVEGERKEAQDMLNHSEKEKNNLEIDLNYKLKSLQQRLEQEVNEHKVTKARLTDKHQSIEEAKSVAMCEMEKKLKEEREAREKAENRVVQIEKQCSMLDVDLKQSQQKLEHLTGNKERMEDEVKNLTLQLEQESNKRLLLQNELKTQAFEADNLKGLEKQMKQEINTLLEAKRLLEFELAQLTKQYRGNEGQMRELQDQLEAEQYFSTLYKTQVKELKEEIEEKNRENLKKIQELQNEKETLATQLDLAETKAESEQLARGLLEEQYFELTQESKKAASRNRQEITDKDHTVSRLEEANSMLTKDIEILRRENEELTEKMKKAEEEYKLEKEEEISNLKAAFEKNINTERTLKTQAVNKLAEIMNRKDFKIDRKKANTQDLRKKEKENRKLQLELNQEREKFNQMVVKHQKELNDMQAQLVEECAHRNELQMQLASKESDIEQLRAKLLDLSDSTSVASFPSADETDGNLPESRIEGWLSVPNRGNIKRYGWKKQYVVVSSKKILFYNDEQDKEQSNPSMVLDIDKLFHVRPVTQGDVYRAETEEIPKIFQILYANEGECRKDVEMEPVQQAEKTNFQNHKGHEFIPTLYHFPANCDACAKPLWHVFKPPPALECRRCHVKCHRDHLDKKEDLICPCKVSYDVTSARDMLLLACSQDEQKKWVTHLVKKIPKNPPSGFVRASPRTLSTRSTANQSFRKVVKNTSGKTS

Protein kinase C beta type (Homo sapiens), sequence (P05771 2-671 limits assumed): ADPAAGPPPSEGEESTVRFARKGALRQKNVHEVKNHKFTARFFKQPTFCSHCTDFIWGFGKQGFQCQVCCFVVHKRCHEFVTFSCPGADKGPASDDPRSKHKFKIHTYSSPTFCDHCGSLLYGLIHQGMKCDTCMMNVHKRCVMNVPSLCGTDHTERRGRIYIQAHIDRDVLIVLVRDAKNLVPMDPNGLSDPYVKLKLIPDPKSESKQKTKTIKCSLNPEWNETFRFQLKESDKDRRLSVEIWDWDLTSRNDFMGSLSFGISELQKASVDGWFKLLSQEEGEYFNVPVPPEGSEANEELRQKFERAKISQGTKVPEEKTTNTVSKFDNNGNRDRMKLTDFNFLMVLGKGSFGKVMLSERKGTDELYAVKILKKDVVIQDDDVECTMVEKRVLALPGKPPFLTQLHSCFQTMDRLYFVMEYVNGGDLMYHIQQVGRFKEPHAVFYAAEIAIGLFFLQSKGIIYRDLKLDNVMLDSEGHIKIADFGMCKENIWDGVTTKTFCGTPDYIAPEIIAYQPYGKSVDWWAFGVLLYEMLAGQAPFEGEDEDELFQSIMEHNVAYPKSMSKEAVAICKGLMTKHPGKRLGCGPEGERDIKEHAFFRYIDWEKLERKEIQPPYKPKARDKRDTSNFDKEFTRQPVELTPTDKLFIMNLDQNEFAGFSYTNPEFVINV
Protein kinase C theta type (Homo sapiens), sequence (Q04759 whole entry, looked up): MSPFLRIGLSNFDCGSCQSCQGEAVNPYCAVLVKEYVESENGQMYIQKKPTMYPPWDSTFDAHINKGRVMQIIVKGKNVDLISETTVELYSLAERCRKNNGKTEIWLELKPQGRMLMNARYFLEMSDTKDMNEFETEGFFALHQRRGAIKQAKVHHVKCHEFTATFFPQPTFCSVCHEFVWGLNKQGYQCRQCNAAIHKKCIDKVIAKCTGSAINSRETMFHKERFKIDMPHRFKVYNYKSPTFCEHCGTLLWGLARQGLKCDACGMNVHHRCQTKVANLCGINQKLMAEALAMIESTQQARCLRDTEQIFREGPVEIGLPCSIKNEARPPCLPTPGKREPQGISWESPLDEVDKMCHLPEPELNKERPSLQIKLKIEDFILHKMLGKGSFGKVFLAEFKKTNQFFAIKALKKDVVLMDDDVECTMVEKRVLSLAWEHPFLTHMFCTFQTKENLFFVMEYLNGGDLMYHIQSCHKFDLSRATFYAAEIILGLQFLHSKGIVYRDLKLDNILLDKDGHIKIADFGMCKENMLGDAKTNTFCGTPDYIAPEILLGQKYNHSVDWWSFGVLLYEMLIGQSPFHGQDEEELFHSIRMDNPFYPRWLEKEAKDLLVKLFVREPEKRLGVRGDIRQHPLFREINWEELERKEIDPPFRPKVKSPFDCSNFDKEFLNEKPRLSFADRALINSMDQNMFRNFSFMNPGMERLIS

Structure (SMILES) | inhibition [1] | inhibition [2] | inhibition [3] | inhibition [4] | inhibition [5] | inhibition [6] | inhibition [7] | inhibition [8] | inhibition [9] | inhibition [10] | inhibition [11] | inhibition [12] | inhibition [13] | inhibition [14] | inhibition [15] | inhibition [16] | inhibition [17] | inhibition [18] | inhibition [19] | inhibition [20]
CN(c1ccc(NC(=O)NCCN2CCOCC2)cc1)c1ccnc(Nc2ccc(CS(C)(=O)=O)cc2)n1 | 4.99% | 2.77% | 2.1% | 2.63% | 3.43% | 0.67% | -0.33% | 2.05% | 1.78% | 2% | 1.04% | 1.13% | 0.94% | 2.25% | 2.49% | 0.06% | 0.57% | 2.36% | 4.38% | 1.51%
CCS(=O)(=O)c1ccc(OC)c(Nc2ncc(-c3cccc(F)c3)o2)c1 | 5.39% | 2.05% | 3.04% | 2.72% | 4.21% | 1.9% | 4.01% | 4.25% | 5.42% | 3.92% | 3.8% | 4.67% | 4.73% | 4.88% | 8.02% | 3.78% | 6.47% | 3.37% | 2.6% | 2.49%
CS(=O)(=O)CCNCc1ccc(-c2ccc3ncnc(Nc4ccc(OCc5ccccc5)cc4)c3c2)o1 | 3.26% | 1.61% | 1.87% | 1.49% | 2.01% | 0.51% | 0.86% | 3.17% | 4.08% | 2.78% | 2.54% | 3.53% | 3.51% | 2.37% | 1.88% | 2.69% | 2.6% | 1.54% | 1.49% | 1.22%

Reference: ChEMBL document CHEMBL1961873, “Compounds: GSK PKIS; Assays: Nanosyn kinase panel” (2012)
